ClpP mod: qHTS Assay for Activators of ClpP | purified B. subtilis ClpP, FRET peptide cleavage, 20 min | Potency, µM (highest dose often 57.5 µM), for inactives: top-dose activity change, negative = active | ATP-dependent Clp protease proteolytic subunit (Bacillus subtilis (strain 168)), P80244 | hit rate 1.9% among 340,000; active = well fitted falling curve with a large enough effect; inconclusive = small, poorly fitted or top-dose-only effect; inactive = no such curve, though single readings can be large or run the other way; note: potency is the fitted concentration of half-maximal effect; the source files actives as falling curves though it sought activators and does not explain the sign; nearly all actives have a fitted effect of over 65% in size
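Buffer: 100 mM Tris/HCl pH8, 100 mM KCl, 0.05% low protease BSA, 2.5% glycerol, 0.01% Tween-20. ClpP 10 microg/mL final; 20 min RT; delta FRET normalized to ADEP and DMSO controls.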
hERG WT inh: inhibitors of human wildtype KCNH2 potassium channel | Q12809 | U2OS, BacMam KCNH2, thallium flux FluxOr; stronger effect = lower value | activity change, % at 1.84 µM | hit rate 0.37% among 340,000 | AID 720551;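 active = maximum activity change below -70%; inconclusive = maximum activity change between -70% and -50%; inactive = maximum activity change above -50%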; note: % is set by controls: 0 for no effect and ±100 for the full control effect
Target sequence (Q12809 whole entry, looked up): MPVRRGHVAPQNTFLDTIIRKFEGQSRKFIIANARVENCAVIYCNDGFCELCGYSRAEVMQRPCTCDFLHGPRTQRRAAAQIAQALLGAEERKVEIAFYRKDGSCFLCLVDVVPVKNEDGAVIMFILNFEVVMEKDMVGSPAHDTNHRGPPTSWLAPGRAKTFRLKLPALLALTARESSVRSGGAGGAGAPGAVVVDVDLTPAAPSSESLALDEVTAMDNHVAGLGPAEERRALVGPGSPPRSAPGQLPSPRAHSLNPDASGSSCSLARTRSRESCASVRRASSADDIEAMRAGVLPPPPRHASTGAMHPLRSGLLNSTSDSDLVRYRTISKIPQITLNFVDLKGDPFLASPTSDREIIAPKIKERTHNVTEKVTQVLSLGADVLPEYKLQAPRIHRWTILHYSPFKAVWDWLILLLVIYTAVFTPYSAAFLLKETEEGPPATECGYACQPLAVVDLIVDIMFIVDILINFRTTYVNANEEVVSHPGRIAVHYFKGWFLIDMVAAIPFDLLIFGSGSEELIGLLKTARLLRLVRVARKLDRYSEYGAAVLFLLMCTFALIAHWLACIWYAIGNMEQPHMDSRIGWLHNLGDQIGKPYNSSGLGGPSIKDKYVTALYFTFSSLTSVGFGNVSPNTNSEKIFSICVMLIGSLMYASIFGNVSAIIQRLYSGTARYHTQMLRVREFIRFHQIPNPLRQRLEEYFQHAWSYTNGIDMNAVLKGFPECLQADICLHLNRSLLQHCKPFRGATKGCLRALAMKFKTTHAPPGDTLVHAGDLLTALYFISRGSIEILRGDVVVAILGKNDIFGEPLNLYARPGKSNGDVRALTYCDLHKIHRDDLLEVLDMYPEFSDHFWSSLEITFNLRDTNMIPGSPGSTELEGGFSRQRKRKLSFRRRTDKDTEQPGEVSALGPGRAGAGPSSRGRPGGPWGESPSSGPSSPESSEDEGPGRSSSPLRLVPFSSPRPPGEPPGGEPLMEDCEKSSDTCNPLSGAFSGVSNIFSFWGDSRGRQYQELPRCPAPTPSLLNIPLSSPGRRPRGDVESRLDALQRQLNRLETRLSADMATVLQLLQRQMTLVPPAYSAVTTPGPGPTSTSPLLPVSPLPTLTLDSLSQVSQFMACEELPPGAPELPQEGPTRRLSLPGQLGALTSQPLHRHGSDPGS
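U2OS cells transduced with wild-type KCNH2 virus are loaded with FluxOr dye for 45 min, and thallium flux is measured in kinetic reads before and after stimulation buffer. Rate constants are normalized to DMSO controls.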
TRPV1 PAM: enhances activation of the human vanilloid receptor TRPV1. hit rate 0.02% among 320,000. potentiation, % at 8.33 µM. TRPV1-expressing cells, Fluo-8 calcium influx, capsaicin EC20 potentiation. AID 540277. Q8NER1; in the data active = potentiation above about 80%; inconclusive = between about 30% and that limit; note: 0% is about no effect
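Fluo-8 calcium influx in TRPV1-expressing cells, kinetic read (ex 480/em 520 nm). Compound added and read 3 min for agonist activity, followed by capsaicin at EC20 final and 2 min further read for enhancement.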
TRPV1 agonist: activates the human vanilloid receptor TRPV1. Q8NER1. TRPV1-expressing cells, Fluo-8 calcium influx, agonist mode. activation, % at 8.33 µM. hit rate 0.19% among 320,000; in the data active = activation above about 80%; inconclusive = between about 30% and that limit; note: 0% is about no effect
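TRPV1-expressing cells were cultured overnight at 35.5C and loaded with Fluo-8 calcium dye for 40 to 90 min at room temperature. After a 10 s baseline, compound was added and calcium influx was read kinetically for 3 min (ex 480/em 520 nm).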
KCNH2 3.1 inh: KCNH2 3.1 (human) potassium channel inhibition. U2OS KCNH2 3.1, thallium flux FluxOr; stronger effect = lower value. hit rate 0.95% among 340,000. activity change, % (tested at about 1.8 µM);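 active = maximum activity change below -70%; inconclusive = maximum activity change from -70% to -50%; inactive = maximum activity change above -50%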;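 note: thallium influx rate constant from kinetic fluorescence after stimulation buffer; % is set by controls: 0 for no effect and ±100 for the full control effect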
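FluxOr-based Tl+ influx in U2OS cells transduced with KCNH2 3.1 virus; rate constants normalized to DMSO controls.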
p53 reactivator: re-activators of mutant p53 | hit rate 0.063% among 320,000 | Potency, µM (highest dose often 92.2 µM), without a hit: top-dose activity change, positive = activation, usual class: activators | H1299 p53-A138V BP100-luciferase reporter, luminescence, 24 h; active = well fitted activation curve with a large enough effect; inconclusive = small, poorly fitted or top-dose-only effect; inactive = no such curve, though single readings can be large or run the other way; note: potency is the fitted concentration of half-maximal effect; % of control where 0% means no effect; nearly all actives have a fitted effect of over 45% in size
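H1299 (p53-null), stable ts p53-A138V + BP100-Luc; 1000 cells/well, Opti-MEM/10% FBS; cpd 4 pt, 1:5; 24 h, 37 deg C, 5% CO2; detection reagent 10 min RT; luminescence.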
* marks the source's active call; other numbers are inactive results; i = inactive; ? = inconclusive; nt = not tested or not shown; ! = not active in a repeat. This is a sample that favours compounds with a hit; in the whole collection about 2.6% have one here.

SMILES | ClpP mod | hERG WT inh | TRPV1 PAM | TRPV1 agonist | KCNH2 3.1 inh | p53 reactivator
CCC(CC)NC(=O)Nc1ccccc1C | nt | -3 | -1 | 3 | -2 | 2%
COc1ccc(-c2nc3cccc(C)n3c2Nc2ccc(C)cc2)cc1 | 4% | nt | nt | nt | nt | nt
Cc1ccc(C(=O)Cc2ccccc2)cc1 | nt | -3 | nt | nt | -6 | nt
COc1ccc(Nc2nc(-c3ccccc3O)nc3ccccc23)cc1 | -10% | -26 | -8 | 8 | -5 | 2%
Cc1ccc(S(=O)(=O)c2c(N)n(Cc3ccco3)c3nc4ccccc4nc23)cc1 | 14µM* | 7 | 13 | 8 | -32 | -5%
CCCCOC(=O)Nc1ccc(C(C)C)cc1 | -1% | -32 | -1 | 81* | -11 | ?
CCOc1ccccc1-n1nnnc1SCC(=O)NC(=O)Cc1ccccc1 | 25µM* | -16 | 4 | -5 | -11 | 2%
COCCNC(=O)c1ccc2c(c1)NC(=O)C(CS(=O)(=O)Cc1ccc(F)cc1Cl)N2 (stereo not drawn) | 16µM* | nt | nt | nt | nt | nt
Cc1cccc(N2CCN(C3(c4ccccc4)C(=O)c4ccccc4C3=O)CC2C)c1 (stereo not drawn) | 1% | nt | nt | nt | nt | nt
Cc1cc(NC(=O)CCCN2C(=O)c3cccnc3C2=O)ccc1Br | nt | -14 | 2 | 1 | -72* | 8%
Cc1ccc(CCNC(=O)C2CC(=O)N(C3CCCCC3)C2)cc1 (stereo not drawn) | -1% | 7 | 8 | -1 | -6 | -10%
CC(C)C(NS(=O)(=O)c1ccc2c(c1)oc(=O)n2C)C(=O)NCc1ccccc1 (stereo not drawn) | 0% | nt | nt | nt | nt | nt
Cc1ccsc1CNCC(O)c1ccccc1 (stereo not drawn) | nt | -2 | 4 | 0 | -5 | nt
CCCCOc1ccc(C(=O)N/C(=C\c2cccc([N+](=O)[O-])c2)C(=O)OCc2ccco2)cc1 | 0% | -28 | -2 | 1 | -75* | 3%
c1ccc(Nc2ncnc3c2oc2ccccc23)cc1 | 152% | 0 | -5 | 81* | 3 | nt
CCN(CC)S(=O)(=O)c1ccc2[nH]cc(C(=O)NCCN3CCCCCC3)c(=O)c2c1 | ? | 2 | 4 | 0 | -1 | -11%
Cc1ccc(CNc2ncnc3c2c(-c2ccccc2)cn3-c2ccccc2)cc1 | 28µM* | nt | nt | nt | nt | nt
Nc1cccc(B(O)O)c1 | -6% | nt | nt | nt | nt | nt
COc1ccccc1Nc1cc(C)nc(Nc2ccccc2OC)n1 | -10% | -6 | -6 | 28 | 8 | -1%
COc1ccc(CC(=O)N/N=C(/C)CC(=O)N(C)c2ccccc2)cc1 | nt | 4 | 1 | -3 | -92* | 6%
Cn1c(=O)cc(SCC(=O)N2CCCC2)c2ccccc21 | 28µM* | 3 | 1 | 2 | 8 | -8%
CCc1ccc(-c2cc(C(=O)N/N=C/c3c[nH]c4ccccc34)[nH]n2)cc1 | -29% | -1 | -7 | -4 | -12 | -4%
CCc1ccccc1Oc1nc2cc(-c3cccc(OC)c3)sc2c(=O)n1C | 13µM* | nt | nt | nt | nt | nt
COc1cc2c(cc1OC)C(c1ccc(Cl)cc1)N(c1ccc(C)c(F)c1)C(=O)C2 (stereo not drawn) | -1% | nt | nt | nt | nt | nt
CCOC(=O)c1c(-c2ccccc2)oc2ccc(NS(=O)(=O)c3ccc(C)cc3)cc12 | 5% | nt | nt | nt | nt | nt
SMILES | ClpP mod | hERG WT inh | TRPV1 PAM | TRPV1 agonist | KCNH2 3.1 inh | p53 reactivator
CCCCOC(=O)CCc1nc2ccccc2[nH]c1=O | ? | -2 | 1 | -1 | 3 | -2%
CC1(C(=O)NCc2ccccc2)CCC(=O)N1CCCn1ccnc1 (stereo not drawn) | -1% | nt | nt | nt | nt | nt
c1ccc2c(c1)CCN(c1ncnc3c1[nH]c1ccccc13)C2 | 20µM* | -1 | -1 | ? | -15 | -38%
CCNC(=O)C1(C)CCCN(CCOc2ccc(OC)cc2)C1 (stereo not drawn) | 3% | nt | nt | nt | nt | nt
COC(=O)C(NC(=O)c1ccc(F)cc1)(Nc1ncc(S(=O)(=O)c2ccc([N+](=O)[O-])cc2)s1)C(F)(F)F (stereo not drawn) | ? | -75* | 1 | 0 | -80* | -2%
CCOC(=O)C=Nc1c(N)n(C)c(=O)n(C)c1=O | 198% | -5 | -15 | 0 | -92* | -9%
